Results: PubChem BioAssay AID1159580 (chemical genetic matrix, 2015)
Values joined by “and” are separate entries in the source; they are usually repeats but may differ in a detail not shown here. Equal values may be shown once. Among all 5,500 compounds or so, about 2,000 (36%) were called active. Inconclusive results (about 18%) are left out. Cut-off read from the data, not from the text of the source: active = normalized growth mostly below about 0.91 (no sharp cut-off); inconclusive = no clear call, values can overlap the other calls; inactive = mostly above about 0.92. This is one part of the list.

Assay: chemical genetic growth profiling, strain panel (AID 1159580);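 note: tested at 20 µM; growth read once vehicle control cultures reached saturation at 30 °C; 1 = growth at the plate median or of vehicle wells; lower values mean less growth of the strain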
Details: S. cerevisiae deletion strains, growth OD

Measured: normalized growth

Clc1ccc(CSC(Cn2ccnc2)c2ccc(Cl)cc2Cl)cc1 (stereo not given)
active: locus YAL021C, strain ccr4, hits give low values 0.067 | locus YAL026C, strain drs2, hits give low values 0.0648 | locus YAL030W, strain snc1, hits give low values 0.0596 | locus YBL061C, strain skt5, hits give low values 0.062 | locus YBR009C, strain hhf1, hits give low values 0.0601 | locus YBR021W, strain FUR4, hits give low values 0.0857 | locus YBR023C, strain chs3, hits give low values 0.0649 | locus YBR171W, strain sec66, hits give low values 0.076 | locus YBR229C, strain ROT2, hits give low values 0.0457 | locus YBR231C, strain swc5, hits give low values 0.064 | locus YBR279W, strain paf1, hits give low values 0.064 | locus YCL011C, strain gbp2, hits give low values 0.0611 | locus YCL016C, strain dcc1, hits give low values 0.0681 | locus YCL029C, strain bik1, hits give low values 0.0583 | locus YCL069W, strain vba3, hits give low values 0.0628 | locus YCR088W, strain abp1, hits give low values 0.0629 | locus YDL005C, strain med2, hits give low values 0.0743 | locus YDL035C, strain GPR1, hits give low values 0.0497 | locus YDL040C, strain nat1, hits give low values 0.059 | locus YDL074C, strain BRE1, hits give low values 0.0766 | locus YDL101C, strain DUN1, hits give low values 0.0543 | locus YDL134C, strain PPH21, hits give low values 0.048 | locus YDL185W, strain tfp1, hits give low values 0.0566 | locus YDL192W, strain arf1, hits give low values 0.0601 | locus YDR001C, strain nth1, hits give low values 0.0613 | locus YDR069C, strain doa4, hits give low values 0.0624 | locus YDR101C, strain arx1, hits give low values 0.0606 | locus YDR137W, strain rgp1, hits give low values 0.102 | locus YDR150W, strain NUM1, hits give low values 0.0543 | locus YDR159W, strain sac3, hits give low values 0.0874 | locus YDR162C, strain NBP2, hits give low values 0.0476 | locus YDR195W, strain ref2 0.129 | locus YDR297W, strain sur2, hits give low values 0.0568 | locus YDR318W, strain mcm21, hits give low values 0.0592 | locus YDR334W, strain swr1, hits give low values 0.0638 | locus YDR335W, strain msn5, hits give low values 0.0624 | locus YDR388W, hits give low values 0.0553 | locus YDR392W, strain spt3, hits give low values 0.0838 | locus YDR502C, strain sam2, hits give low values 0.0567 | locus YEL003W, strain gim4, hits give low values 0.054 | locus YEL037C, strain rad23, hits give low values 0.0579 | locus YEL061C, strain CIN8 (second series), hits give low values 0.0613 | locus YEL061C, strain CIN8, hits give low values 0.0475 | locus YER015W, strain faa2, hits give low values 0.0623 | locus YER016W, strain bim1, hits give low values 0.061 | locus YER110C, hits give low values 0.0729 | locus YER111C, strain swi4, hits give low values 0.0739 | locus YER155C, strain BEM2 (second series), hits give low values 0.0999 | locus YER155C, strain BEM2, hits give low values 0.0594 | locus YER167W, strain BCK2, hits give low values 0.0492 | locus YFR010W, strain ubp6, hits give low values 0.0712 | locus YGL078C, strain dbp3, hits give low values 0.0667 | locus YGL086W, strain mad1, hits give low values 0.0535 | locus YGL167C, strain pmr1, hits give low values 0.0756 | locus YGL173C, strain kem1, hits give low values 0.0697 | locus YGL227W, strain vid30, hits give low values 0.065 | locus YGL240W, strain doc1, hits give low values 0.0922 | locus YGL248W, strain PDE1, hits give low values 0.0451 | locus YGL253W, strain hxk2, hits give low values 0.0562 | locus YGR078C, strain PAC10, hits give low values 0.0475 | locus YGR135W, strain pre9, hits give low values 0.0572 | locus YGR229C, strain SMI1, hits give low values 0.0582 | locus YGR252W, strain gcn5, hits give low values 0.112 | locus YHR013C, strain ard1, hits give low values 0.101 | locus YHR027C, strain rpn1, hits give low values 0.0633 | locus YHR030C, strain SLT2, hits give low values 0.0493 and 0.0968 | locus YHR079C, strain IRE1 (second series), hits give low values 0.0556 | locus YHR079C, strain IRE1, hits give low values 0.104 | locus YHR094C, strain hxt1, hits give low values 0.0572 | locus YHR129C, strain ARP1, hits give low values 0.0541 | locus YHR142W, strain chs7, hits give low values 0.0779 | locus YHR200W, strain rpn10, hits give low values 0.0594 | locus YIL066C, strain RNR3, hits give low values 0.047 | locus YIL073C, strain SPO22, hits give low values 0.109 | locus YIL125W, strain kgd1, hits give low values 0.0629 | locus YIR030C, strain dcg1, hits give low values 0.0572 | locus YJL092W, strain hpr5, hits give low values 0.0607 | locus YJL095W, strain BCK1 (second series), hits give low values 0.0571 | locus YJL095W, strain BCK1, hits give low values 0.0582 and 0.0962 | locus YJL115W, strain asf1, hits give low values 0.0715 | locus YJL129C, strain trk1, hits give low values 0.0907 | locus YJL134W, strain LCB3, hits give low values 0.0474 | locus YJL154C, strain vps35, hits give low values 0.0605 | locus YJL164C, strain tpk1, hits give low values 0.0651 | locus YJL166W, strain qcr8, hits give low values 0.0602 | locus YJL168C, strain set2, hits give low values 0.0557 | locus YJL187C, strain SWE1 (second series), hits give low values 0.0452 | locus YJL187C, strain SWE1, hits give low values 0.0595 | locus YJR043C, strain POL32, hits give low values 0.0608 | locus YJR066W, strain TOR1, hits give low values 0.00124
